Source: PubChem
An excerpt weighted towards active compounds, which were near 3.2% of everything screened.
Mtb UGM inh – inhibitors of M. tuberculosis UDP-galactopyranose mutase | actives 0.06% (n = 320,000) | inhibition, % at 10 µM | purified UGM, fluorescence polarization probe displacement; in the data active means inhibition above about 10%, passing the limit was not always enough; inconclusive means no clear call, values can overlap the other calls
Rv3671c protease – inhibits the M. tuberculosis serine protease Rv3671c | P9WHR9 | inhibition, % at 5.96 µM | actives 0.048% (n = 320,000) | AID 2606; in the data active means inhibition above about 38%;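 further: extracellular domain of Rv3671c used as enzyme; 0% = enzyme with DMSO and 100% = no enzyme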
SSB-PriA inh – blocks PriA binding to SSB C-terminal tail | actives 0.6% (n = 430,000) | AlphaScreen SSBct-PriA binding, biotinylated peptide | inhibition, % at 33 µM | AID 1272365; in the data active means inhibition mostly above about 37%, no sharp cut-off; inactive means mostly below about 20%;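 further: plate controls were negative control peptide for no effect and reference peptide for full effect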
Mtb betalactam – beta-lactam sensitization of Mtb H37Rv | M. tuberculosis H37Rv growth with meropenem, percent inhibition | inhibition, % at 25 µM | actives 0.27% (n = 330,000) | AID 434955; call rule not given here;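 further: growth measured after seven days incubation then overnight dye step; 0% = bacteria only wells and 100% = bacteria with antibiotic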
GDH-TPI inh – inhibits GDH-TPI coupling enzymes, artifact for Mtb FBA screen; GDH-TPI coupled enzyme counterscreen, NADH absorbance; inhibition, % at 4.8 µM; actives 1.2% (n = 360,000); AID 588335; in the data active means inhibition above about 30%;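 further: 0% = DMSO wells and 100% = wells lacking the enzyme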
FBA Mtb inh – inhibits M. tuberculosis FBA enzyme; purified M. tuberculosis FBA, fluorescence read-out; actives 2.3% (n = 360,000); P9WQA3; inhibition, % at 1 µM; in the data active means inhibition above about 27%;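 further: 0% = vehicle and 100% = reference inhibitor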
Target sequence (P9WQA3 whole entry, looked up): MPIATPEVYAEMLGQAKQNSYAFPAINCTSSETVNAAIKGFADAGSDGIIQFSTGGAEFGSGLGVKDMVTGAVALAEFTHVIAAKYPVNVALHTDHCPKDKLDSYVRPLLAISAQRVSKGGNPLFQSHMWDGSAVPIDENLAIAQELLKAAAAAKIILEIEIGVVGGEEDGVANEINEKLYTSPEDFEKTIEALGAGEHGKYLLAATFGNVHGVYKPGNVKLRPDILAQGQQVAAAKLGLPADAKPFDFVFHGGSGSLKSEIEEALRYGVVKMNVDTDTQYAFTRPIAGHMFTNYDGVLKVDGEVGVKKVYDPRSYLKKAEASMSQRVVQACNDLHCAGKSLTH
* marks the source's active call; other numbers are inactive results; i = inactive; ? = inconclusive; · = no result shown; + = active, no number.

SMILES	Mtb UGM inh	Rv3671c protease	SSB-PriA inh	Mtb betalactam	GDH-TPI inh	FBA Mtb inh
CC(C)c1cc(=O)n2c(n1)SCC2CC(=O)Nc1nccs1 (stereo not given)	·	·	-2.0	·	·	·
C1CN2CN3CCN(CN1C3)C2	·	·	80.0*	·	·	·
COc1cccc2[nH]c3c(=O)n(CCN(C)C)cnc3c12	0.5	1.7	4.0	-5.3	22.5	116.9*
Cc1c(OCC(=O)OC(C)(C)C)ccc2c3c(c(=O)oc12)CCC3	-2.2	-1.0	-9.3	50.0	11.8	8.7
COC(=O)/C=C1\S/C(=N/N=C/c2ccc(Cl)cc2)NC1=O	-1.7	-3.8	·	-7.3	35.2*	-1.5
CC(Oc1cc2oc(=O)c3c(c2cc1Cl)CCC3)C(=O)NC1CC(C)(C)NC(C)(C)C1 (stereo not given)	-1.7	-4.9	0.3	-16.0	15.5	4.7
O=C(NC(=S)NNC(=O)c1cnccn1)c1ccc(F)cc1	-3.1	-1.7	42.0*	5.2	5.6	0.2
O=C(CSc1ccccc1)N(Cc1ccccn1)c1nc2c(F)cccc2s1	·	·	-5.0	·	·	·
COc1ccc(Cl)cc1C(=O)Nc1ccc2c(c1)OCC(C)(C)C(=O)N2	·	·	-1.0	·	·	·
O=S(=O)(c1cc(Br)ccc1Br)N1CCN(C(c2ccccc2)c2ccccc2)CC1	·	·	3.0	·	·	·
Cn1ccnc1SCC1CCN(C(=O)c2cccs2)CC1	·	·	35.0*	·	·	·
O=C1NC(c2cccs2)Nc2ccccc21 (stereo not given)	-3.3	-7.1	8.9	-7.7	8.2	9.0
O=C(N/N=C/c1c[nH]c2ccc(Br)cc12)C1CC1	-0.7	-3.7	·	2.8	31.6*	9.5
COc1cc2c(c3oc(=O)cc(CC(=O)O)c13)CCC(C)(C)O2	-2.7	1.7	-15.4	2.3	9.3	199.4*
COc1cnc(-c2ccccn2)nc1Oc1ccc(F)cc1F	-3.3	-5.8	53.5*	63.7	-7.4	-0.3
CCCN(CCC)CCCNC(=S)Nc1ccc2nc(N3CCN(CC)CC3)cc(C)c2c1	2.5	8.6	-21.2	-8.3	28.4	7.3
CC(C)(C)Sc1ccc(C=NO)cc1[N+](=O)[O-]	·	·	8.4	·	·	·
O=c1[nH]c(/C=C\c2ccc(O)c(Cl)c2)nc(O)c1[N+](=O)[O-]	-1.9	-3.4	-7.0	8.0	8.8	-11.6
Cn1cccc1C(CNS(=O)(=O)c1ccc(Cl)cc1)N1CCc2ccccc2C1 (stereo not given)	·	·	-6.0	·	·	·
COc1ccc(C/C(O)=C(\C#N)c2nc3ccccc3s2)cc1	-0.2	-2.1	·	98.8	46.2*	-2.6
COc1ccc(-c2cc(C(=O)c3c(N)n(C)c(=O)n(C)c3=O)c3ccccc3n2)cc1	-2.0	1.2	-4.6	-2.5	35.4*	5.7
Oc1ccc(O)c(C=NNC(=S)NC2CC3CC2C2C=CCC32)c1 (stereo not given)	·	·	·	·	31.0*	2.4
O=C1c2cccc3cccc(c23)C(=O)N1c1ccccc1Cl	-0.5	-6.7	-12.3	-4.1	32.5*	24.8
CCSc1nnc(NC(=O)CSc2ccc(Cl)cc2)s1	·	·	-1.0	·	·	·
O=C(CNc1ccc2ccccc2c1)NN=Cc1cc2ccccc2nc1Cl	·	·	11.6	·	·	·
SMILES	Mtb UGM inh	Rv3671c protease	SSB-PriA inh	Mtb betalactam	GDH-TPI inh	FBA Mtb inh
Cc1ccc(-c2nnc(-c3cccc4ccccc34)o2)cc1	·	·	-14.8	·	16.2	3.0
CC(=O)Nc1ccc(CC(=O)O)cc1	-1.1	-2.9	-13.0	0.9	1.4	-1.5
O=c1[nH]c(/C=C/c2ccccc2Cl)nc2ccccc12	-0.8	-10.8	-2.1	5.0	11.5	4.8
Cc1nc2c(=O)n(Cc3ccccc3F)nc(-c3cccs3)c2s1	·	·	-6.0	·	·	·
O=C(NCc1cccnc1)/C(=C\c1ccc(-c2ccc(Cl)c(Cl)c2)o1)S(=O)(=O)c1ccccc1	0.7	-107.3	-9.7	20.0	31.3*	0.5
CC1CN(C(=O)/C=C/c2ccc3c(c2)OCO3)CC(C)O1 (stereo not given)	3.1	2.3	-3.6	-10.1	34.8*	9.3
CCOC(=O)c1cc2c(=O)n3ccccc3nc2n(Cc2ccco2)c1=NC(=O)c1cccc(OC)c1	1.4	1.4	-1.7	3.4	39.0*	139.3*
COc1cc2c(cc1OC)-c1cc(N3CCCCCC3)nc(=O)n1CC2	-0.3	2.8	-0.1	-0.9	45.8*	14.2
COC(=O)C1=C(C)NC(=O)C1(Nc1nccs1)C(F)(F)F (stereo not given)	0.1	-0.7	4.2	-0.5	6.8	-0.5
COC(=O)Nc1ccc2ccc3c(NC(=O)OC)ccc4ccc1c2c43	·	·	-10.3	·	43.9*	+
CC1(CC(=O)N/N=C/c2cc(Br)c(O)cc2O)OCCO1	4.2	0.2	·	6.0	47.8*	2.7
CC1(C)OC(=O)CC1C(=O)Nc1nc(-c2ccccn2)cs1 (stereo not given)	·	·	104.0*	·	·	·
O=C(CSc1nnc2[nH]c(=O)cc(-c3ccccc3)n12)N1CCc2ccccc21	·	·	-1.0	·	·	·
CC(Oc1cc2oc(=O)c3c(c2cc1Cl)CCCC3)C(=O)NCc1cccnc1 (stereo not given)	2.1	2.8	4.5	43.1	5.9	2.5
C=CCn1c(=NC(=O)c2ccco2)sc2cc(C(=O)OC)ccc21	-0.8	-19.2	7.0	5.2	24.1	7.8
O=C(Nc1ccc2nc(-c3cccs3)c(-c3cccs3)nc2c1)NC1CC1	-1.6	-20.5	-10.9	91.2	32.1*	9.6
O=c1[nH]c(/C=C\c2ccc(O)cc2)nc(O)c1[N+](=O)[O-]	4.2	-1.7	2.9	3.2	41.3*	-9.8
COc1ccc2cc(C(=O)C3CCCN(C(=O)c4cccnc4)C3)ccc2c1 (stereo not given)	-0.6	2.3	-12.2	4.7	17.7	162.9*
Cn1cccc1CN(Cc1cccs1)C(=O)c1cc(Br)cs1	·	·	10.0	·	·	·
O=C(CSc1ncnc2c1oc1ccccc12)c1ccc(Cl)cc1	·	·	-6.0	·	·	·
CSC1=NC2(CCN(C(=O)Nc3ccccc3Cl)CC2)N=C1c1ccc(C)c(C)c1	·	·	-7.0	·	·	·
N#Cc1c(C(F)(F)F)cc(C2CC2)[nH]c1=O	3.1	-5.7	-24.5	2.9	24.2	+
COCCCn1c(C(=O)Nc2ccc3c(c2)OCO3)cc2c(=O)n3cccc(C)c3nc21	·	·	·	·	11.9	1.5
O=C(CC1S/C(=N/N=C/c2cccs2)NC1=O)Nc1ccc(Cl)cc1 (stereo not given)	·	-44.7	·	-1.9	30.7*	-2.7
Oc1ccc(N2CCN(Cc3ccc(OCCCN4CCCCC4)cc3)CC2)cc1	-0.4	-3.1	55.2*	-5.2	7.3	2.5
SMILES	Mtb UGM inh	Rv3671c protease	SSB-PriA inh	Mtb betalactam	GDH-TPI inh	FBA Mtb inh
Nc1ccc2c(c1)Nc1ccccc1CC2	-1.6	7.8	57.6*	45.6	-4.1	-5.8
Cc1cccc(C2=NN(c3ccccc3)[C@@H](C(=O)N3CCOC3=O)[C@@H]2c2ccc([N+](=O)[O-])cc2)c1	·	·	-12.2	·	16.0	-5.5
CCCCCCNC(=O)C(C#N)c1nc2ccccc2nc1N1CCOCC1 (stereo not given)	14.0*	1.3	-18.0	2.1	4.0	1.6
O=C(CN1CC(=O)Oc2ccccc21)OCC(=O)c1ccc(F)cc1	·	-4.9	77.0*	11.1	-1.9	-2.6
COc1cccc(C=NNC(=O)c2[nH]c(C)c(C(=O)NN=Cc3cccc(OC)c3)c2C)c1	·	·	-8.1	·	·	·
O=[N+]([O-])c1ccc(O)c(/C=N/Nc2ccc(Cl)nn2)c1	-1.3	6.8	·	13.2	33.4*	-0.6
COc1ccc(C=NOCC(=O)N2CCCC2)c(OC)c1	·	·	-4.4	·	·	·
O=c1ccc2cc(O)c(O)cc2o1	5.5	5.1	-5.9	0.2	8.8	115.3*
COc1ccc(C(=O)/C=C/Nc2ccc(S(N)(=O)=O)cc2)cc1OC	0.3	7.0	-13.5	1.3	57.5*	8.4
Cc1[nH]c(=O)[nH]c1C(=O)CCCCC(=O)O	-0.1	8.2	-14.4	3.3	6.7	0.8
O=C(NCCN1CCOCC1)c1ccc2c(c1)N(Cc1ccccc1)CCS2	0.3	-12.6	4.5	-9.5	8.9	118.2*
